PubChem BioAssay (NCATS)
Values joined by “and” are separate entries in the source; they are usually repeats but may differ in a detail not shown here. Identical values can stand only once. Results filed as inconclusive are left out. Where a call stands in place of a potency, no number is given. More than one record can exist for a structure, and the calls need not agree. Active and inactive are the calls of the source. Unless noted, calls follow the shape of the dose curve; as a rule, active = well fitted curve in the direction sought with a large enough effect; inconclusive = small, poorly fitted or top-dose-only effect, or another doubt; inactive = no such curve, though single readings can be large; an effect the other way counts as inactive or inconclusive.

Assays:
[1] = High-throughput drug toxicity screening in the BPDCN cell line Cal-1 (AID 1224825; call rule not given here); conditions: Cal-1 BPDCN cell viability, qHTS; at 45.8 µM (top of the series) unless noted
In short: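 Percent activity derived from CellTiter-Glo luminescence, scaling DMSO to 100% and 9.2 uM final bortezomib to 0%. BPDCN Cal-1 cells (500/well, RPMI plus 10% FBS) incubated with compounds 48 hours at 37C before reading.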

[2] = qHTS assay for measurement of the activity of small molecule inhibitors on Zika virus induced Caspase-3 activity in human iPSC derived neural progenitor cells (hNPCs) (AID 1224857); also: nearly all actives have a fitted effect of over 65% in size
In short: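 Human iPSC-derived neural progenitor cells pretreated 1 hr with compounds, then infected with Zika virus (2 FFU/cell) for 6 hours at 37 C. Caspase-3/7 measured by Caspase-Glo luminescence; % inhibition calculated from induction scaled to uninfected (0%) and infected (100%) wells.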

[3] = qHTS assay for measurement of the activity of small molecule inhibitors on Zika virus induced Caspase-3 activity in human astrocytoma cells (AID 1224859)
In short: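 SNB-19 astrocytoma cells, 250/well, pretreated 1 h with compounds, then Zika virus at 2 FFU/cell for 6 h at 37 C; Caspase-Glo 3/7 luminescence after 30 min; percent inhibition normalised to uninfected and infected controls.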

[4] = qHTS Screen of the MIPE 4.0 Collection Against Ewings Sarcoma (RDES) (AID 1259252); also: nearly all actives have a fitted effect of over 35% in size; also: potency is read from the fitted curve at half-maximal effect
In short: (§1)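 After a 4 h attachment period in RPMI/5% FBS, cells were pin-dosed with test compounds; DMSO served as negative and 9.2 uM bortezomib (final) as positive control. Luminescent CellTiter-Glo signal at 48 h defined viability.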

[5] = qHTS Screen of the MIPE 4.0 Collection Against Ewings Sarcoma (TC71) (AID 1259253); also: nearly all actives have a fitted effect of over 40% in size; also: potency is read from the fitted curve at half-maximal effect
In short: as §1

[6] = qHTS Screen of the MIPE 4.0 Collection Against Ewings Sarcoma (EW8) (AID 1259255); also: nearly all actives have a fitted effect of over 35% in size; also: potency is read from the fitted curve at half-maximal effect
In short: as §1

[7] = qHTS assay to identify small molecule inhibitors of chordoma cells - UCH-1 (AID 1259355); also: nearly all actives have a fitted effect of over 55% in size
In short: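 800 cells/well, overnight attach; compounds pinned at 15 concs, then auranofin/camptothecin/doxorubicin/rubitecan/topotecan combo added; 48hr 37 C, 5% CO2; CellTiter-Glo, 30min RT, luminescence.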

[8] = qHTS assay to identify small molecule inhibitors of chordoma cells - UCH-2 (AID 1259356)
[9] = biological target: Atrial natriuretic peptide receptor 1 (Homo sapiens) (UniProt P16066); experiment: Natriuretic polypeptide receptor (hNpr1) antagonism - Pilot screen (AID 1347049; calls by dose curve;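 also: HEK293 cells with hNpr1 and GloSensor cGMP luciferase stimulated by 0.1 nM hNppA; agonist-evoked cGMP luminescence read 20 min after hNppA addition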)
In short: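 Receptor antagonism read as cGMP-dependent luminescence in hNpr1/pGS-40F HEK293 cells: pre-read after 30 min compound exposure, post-read 20 min after hNppA agonist at 0.1 nM final, all at room temperature, protected from light; A-71915 titration as control.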

[10] = biological target: Atrial natriuretic peptide receptor 2 (Homo sapiens) (UniProt P20594); experiment: Natriuretic polypeptide receptor (hNpr2) antagonism - Pilot subtype selectivity assay (AID 1347050; calls by dose curve; also: potency is read from the fitted curve at half-maximal effect)
In short: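 Antagonist mode: compounds (LOPAC1280, seven 1:5 dilutions) added 30 min before 1 nM hNppC stimulation of hNpr2-HEK293 cGMP-sensor cells; luminescence read before and 20 min after agonist at ambient temperature.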

[11] = Natriuretic polypeptide receptor (hNpr1) antagonism - Pilot counterscreen GloSensor control cell line (AID 1347045; calls by dose curve)
In short: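 The SNP-driven cGMP luminescence signal (50 uM, 20 min, room temperature) was measured in GloSensor HEK293 control cells. Compounds were tested as a LOPAC titration series and preincubated for 30-50 min.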

[12] = qHTS Screen of the MIPE 4.0 Collection Against Ewings Sarcoma (TC32) (AID 1259256); also: nearly all actives have a fitted effect of over 45% in size; also: potency is read from the fitted curve at half-maximal effect
In short: as §1

[13] = P-glycoprotein substrates identified in KB-3-1 adenocarcinoma cell line, qHTS therapeutic library screen (AID 1346986); conditions: outcome: dose series up to 44.5 µM unless noted; also: nearly all actives have a fitted effect of over 60% in size
In short: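 Dose-response cytotoxicity, KB-3-1 vs P-gp-high KB-8-5-11, no colchicine in assay medium. Read: CellTiter-Glo at 72 h.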

[14] = P-glycoprotein substrates identified in KB-8-5-11 adenocarcinoma cell line, qHTS therapeutic library screen (AID 1346987); conditions: outcome: dose series up to 44.5 µM unless noted; also: nearly all actives have a fitted effect of over 65% in size; also: potency is read from the fitted curve at half-maximal effect
In short: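 Human cervical adenocarcinoma KB-8-5-11 cells, selected in colchicine to over-express P-gp and assayed without it, were exposed for 72 h to titrated compounds. An ATP-based luminescent viability signal gave AC50.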

[15] = Identifying Small Molecule Inhibitors of Pancreatic Cancer Stem Cells (SN12C, Adherent) (AID 1259358);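 also: cell survival measured after 48 h of compound exposure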
In short: (§2)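 Adherent (2D) versus sphere (3D) formats; spheres generated 14 d in SCM beforehand. Compound transferred by pin tool after 4 h, 48 h incubation, CellTiter-Glo endpoint.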

[16] = Identifying Small Molecule Inhibitors of Pancreatic Cancer Stem Cells (A278, Adherent) (AID 1259361);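 also: viability read after 48 h compound exposure; nearly all actives have a fitted effect of over 35% in size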
In short: as §2

Chain of Atrial natriuretic peptide receptor 1 (Homo sapiens) (P16066 whole entry, looked up): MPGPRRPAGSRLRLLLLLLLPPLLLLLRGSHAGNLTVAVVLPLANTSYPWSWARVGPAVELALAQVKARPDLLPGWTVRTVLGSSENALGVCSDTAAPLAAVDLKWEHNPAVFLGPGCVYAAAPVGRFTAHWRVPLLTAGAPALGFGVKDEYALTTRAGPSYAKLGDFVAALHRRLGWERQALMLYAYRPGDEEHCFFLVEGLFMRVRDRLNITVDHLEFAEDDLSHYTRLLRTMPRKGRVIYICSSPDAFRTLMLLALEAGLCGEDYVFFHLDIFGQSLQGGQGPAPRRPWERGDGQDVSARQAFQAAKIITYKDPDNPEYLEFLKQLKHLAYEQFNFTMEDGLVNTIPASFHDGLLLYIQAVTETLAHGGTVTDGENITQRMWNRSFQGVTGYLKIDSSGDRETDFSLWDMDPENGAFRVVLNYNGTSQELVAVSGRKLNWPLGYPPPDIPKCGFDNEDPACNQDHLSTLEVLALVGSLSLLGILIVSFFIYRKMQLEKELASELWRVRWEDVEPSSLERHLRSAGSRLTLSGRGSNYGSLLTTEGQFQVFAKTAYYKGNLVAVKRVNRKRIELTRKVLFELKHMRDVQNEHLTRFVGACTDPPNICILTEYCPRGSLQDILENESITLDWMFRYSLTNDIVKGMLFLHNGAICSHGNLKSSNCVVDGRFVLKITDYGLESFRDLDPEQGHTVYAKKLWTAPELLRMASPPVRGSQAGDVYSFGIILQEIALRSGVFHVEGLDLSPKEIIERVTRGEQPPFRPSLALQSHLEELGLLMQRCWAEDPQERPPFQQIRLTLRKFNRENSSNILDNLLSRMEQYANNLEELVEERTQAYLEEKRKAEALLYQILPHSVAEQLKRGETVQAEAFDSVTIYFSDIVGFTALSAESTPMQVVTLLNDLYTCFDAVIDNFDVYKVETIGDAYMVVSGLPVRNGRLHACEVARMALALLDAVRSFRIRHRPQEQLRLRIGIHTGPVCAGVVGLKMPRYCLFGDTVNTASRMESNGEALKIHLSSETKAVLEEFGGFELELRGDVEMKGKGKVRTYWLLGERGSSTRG
Chain of Atrial natriuretic peptide receptor 2 (Homo sapiens) (P20594 whole entry, looked up): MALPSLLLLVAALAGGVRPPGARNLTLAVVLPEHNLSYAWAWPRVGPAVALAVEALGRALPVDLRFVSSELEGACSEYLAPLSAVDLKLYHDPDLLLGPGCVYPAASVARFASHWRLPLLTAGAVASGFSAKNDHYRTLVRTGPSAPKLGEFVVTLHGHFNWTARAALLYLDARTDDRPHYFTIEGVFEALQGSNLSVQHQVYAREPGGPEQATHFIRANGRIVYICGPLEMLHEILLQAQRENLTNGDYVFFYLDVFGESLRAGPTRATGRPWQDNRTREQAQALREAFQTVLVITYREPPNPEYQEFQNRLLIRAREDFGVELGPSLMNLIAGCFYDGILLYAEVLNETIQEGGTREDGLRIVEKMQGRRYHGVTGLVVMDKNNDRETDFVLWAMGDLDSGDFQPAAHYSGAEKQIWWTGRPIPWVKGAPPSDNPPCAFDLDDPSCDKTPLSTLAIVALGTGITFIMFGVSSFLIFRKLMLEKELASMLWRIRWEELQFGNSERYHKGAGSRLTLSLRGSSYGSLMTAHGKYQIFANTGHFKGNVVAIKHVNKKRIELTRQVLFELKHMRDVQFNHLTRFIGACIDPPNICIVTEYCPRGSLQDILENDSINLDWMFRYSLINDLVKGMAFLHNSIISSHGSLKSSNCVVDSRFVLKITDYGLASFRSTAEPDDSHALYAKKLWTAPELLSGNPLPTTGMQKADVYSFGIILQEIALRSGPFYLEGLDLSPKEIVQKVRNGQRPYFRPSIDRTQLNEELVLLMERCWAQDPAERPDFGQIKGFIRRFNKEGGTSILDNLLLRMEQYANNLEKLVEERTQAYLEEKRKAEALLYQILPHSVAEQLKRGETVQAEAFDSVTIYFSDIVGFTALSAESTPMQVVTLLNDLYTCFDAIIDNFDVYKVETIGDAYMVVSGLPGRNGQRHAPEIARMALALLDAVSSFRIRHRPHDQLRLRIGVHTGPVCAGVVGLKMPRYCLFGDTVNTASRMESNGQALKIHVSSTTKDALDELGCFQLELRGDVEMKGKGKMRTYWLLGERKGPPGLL

Row | Compound | viability (% of control) [1] [%] | Potency [2] | Potency [3] | Potency [4] | Potency [5] | Potency [6] | Potency [7] | outcome [8] | Potency [9] | Potency [10] | Potency [11] | Potency [12] | outcome [13] | Potency [14] | Potency [15] | IC50 (viability decrease) [16]
1 | CC(C)C(=O)Nc1ccc([N+](=O)[O-])c(C(F)(F)F)c1 | 5.71 | inactive | inactive | 7.43 µM (active) | 10.5 µM (active) | 13.2 µM (active) | inactive | inactive | inactive | inactive |  |  |  |  |  | 
2 | Cc1ccccc1N1C(=O)c2cc(S(N)(=O)=O)c(Cl)cc2NC1C (stereo unspecified) | 108 | inactive | inactive | inactive | inactive | inactive |  | inactive | inactive | inactive | inactive |  |  |  |  | 
3 | NCCc1cnc[nH]1 | 99.6 | inactive | inactive | 5.9 µM (active) |  | inactive | inactive | inactive | inactive | inactive | inactive | inactive | inactive | inactive |  | 
4 | COc1ccc(C2CNC(=O)C2)cc1OC1CCCC1 (stereo unspecified) | 117 | inactive | inactive | inactive | inactive | inactive | inactive | inactive | inactive | inactive | inactive |  |  | inactive |  | 
5 | Clc1ccc2c(c1)C(N1CCNCC1)=Nc1ccccc1O2 | 102 | inactive | inactive |  | 16.6 µM (active) | 16.6 µM (active) |  | inactive |  | 8.26 µM (active) |  | 18.7 µM (active) |  |  |  | 
6 | Cc1cc(C(C)(C)C)cc(C)c1CC1=NCCN1 | 12.2 | inactive | inactive |  | inactive | inactive |  | inactive | inactive | inactive | inactive |  |  | inactive |  | 
7 | CC(C)(C)C(=O)Oc1ccc(S(=O)(=O)Nc2ccccc2C(=O)NCC(=O)O)cc1 | 96 | inactive | inactive |  | inactive | inactive | inactive | inactive |  |  |  | inactive | inactive | inactive |  | 
8 | CCC1(c2ccccc2)C(=O)NCNC1=O | 8.03 | inactive | inactive | 9.35 µM (active) | 11.8 µM (active) | 18.7 µM (active) |  | inactive | inactive | inactive | inactive |  |  | inactive |  | 
9 | CC[N+](CC)(CC)CCOc1cccc(OCC[N+](CC)(CC)CC)c1OCC[N+](CC)(CC)CC | 111 | inactive | inactive |  | inactive | inactive | inactive | inactive | inactive | inactive |  | inactive |  |  |  | 
10 | NC(=O)NO | 2.6 | inactive | inactive | 20.9 µM (active) | 5.9 µM (active) |  | inactive | inactive | inactive | inactive | inactive |  |  | inactive and 1.66 µM (active) |  | 
11 | COc1nc(C)nc(Cl)c1NC1=NCCN1 | 97.7 | inactive | inactive |  | inactive | inactive | inactive | inactive | inactive | inactive | inactive | inactive |  | inactive |  | 
12 | O=C(c1ccc(F)cc1)C1CCN(CCn2c(=O)[nH]c3ccccc3c2=O)CC1 | 112 | inactive | inactive | inactive |  |  | inactive | inactive | inactive | inactive | inactive |  |  | inactive |  | 
13 | O=C1N(c2ccccc2)c2ccccc2C1(Cc1ccncc1)Cc1ccncc1 | 130 | inactive | inactive |  | 16.6 µM (active) | inactive | inactive | inactive | inactive |  | inactive |  | inactive | inactive |  | 
14 | CC1(CN2CCC(n3c(=O)[nH]c4ccccc43)CC2)OCc2ccccc2-n2cccc21 (stereo unspecified) | 102 | inactive | inactive | 16.6 µM (active) | 16.6 µM (active) | 14.8 µM (active) | inactive | inactive |  |  |  | 14.8 µM (active) |  | inactive | inactive | 
15 | O=c1c(O)c(-c2ccc(O)c(O)c2)oc2cc(O)cc(O)c12 | 34.4 | inactive | inactive |  | 18.7 µM (active) | 13.2 µM (active) | inactive | inactive | inactive | inactive | inactive |  |  | inactive |  | 29.6 µM (active)
